Unmarked numbers belong to inactive results.
The compounds below were run on Vero E6 infected with SARS-CoV-2 (assay: SARS-CoV-2 infection rate relative to infected DMSO; higher = more infection, active = 60 or less). Details: 24 h.

Row | Compound | SARS-CoV-2 infection rate [%]
1 | O=C(CBr)N1CC([N+](=O)[O-])([N+](=O)[O-])C1 (10 µM) | 116
2 | CC1=C(CC(=O)O)c2cc(F)ccc2/C1=C\c1ccc([S+](C)[O-])cc1 (stereo unspecified) [sulindac] (10 µM) | 104
3 | CC(=O)N[C@H]1[C@@H](O)[C@H](O)[C@@H](CO)O[C@@H]1O [N-acetylmannosamine] (10 µM) | 100
4 | CCS(=O)(=O)N(C)[C@@H]1c2cc(C#N)ccc2OC(C)(C)[C@H]1O.CCS(=O)(=O)N(C)[C@H]1c2cc(C#N)ccc2OC(C)(C)[C@@H]1O (racemic) [chromanol-(+/-)] (10 µM) | 98.5
5 | COc1cc2ncnc(Nc3ccc(Cl)cc3F)c2cc1OC (10 µM) | 117
6 | CN1c2ccccc2C(=O)N2CCc3c([nH]c4ccccc34)C21 (stereo in doubt) [evodiamine] (10 µM) | 100
7 | CC(C)Nc1nc2cc(Cl)c(Cl)cc2n1[C@H]1O[C@@H](CO)[C@H](O)[C@@H]1O [maribavir] (10 µM) | 122
8 | O=[N+]([O-])O[C@H]1CO[C@H]2[C@@H]1OC[C@H]2O[N+](=O)[O-] [isosorbide-dinitrate] (10 µM) | 112
9 | CCCNC(C)C(=O)Nc1ccccc1C (stereo unspecified) [prilocaine] (10 µM) | 112
10 | C=C(c1ccc(C(=O)O)cc1)c1cc2c(cc1C)C(C)(C)CCC2(C)C [bexarotene] (10 µM) | 108
11 | Nc1ncnc2c1ncn2[C@@H]1O[C@H](C[C@@H](N)CC[C@H](N)C(=O)O)[C@@H](O)[C@H]1O [sinefungin] (10 µM) | 109
